The results in this text go back to PubChem BioAssay.

Unmarked numbers belong to inactive results. Activity calls are given as the source filed them.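 Rule for the calls: active = inhibition above the hit cutoff set in the earlier primary screen (cut at about 27% in these data); inactive = the rest.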

Usually inhibition stands for the drop in the measured response relative to a control, in per cent.

Chain of Protein phosphatase methylesterase 1 (Homo sapiens) (Q9Y570 whole entry, looked up): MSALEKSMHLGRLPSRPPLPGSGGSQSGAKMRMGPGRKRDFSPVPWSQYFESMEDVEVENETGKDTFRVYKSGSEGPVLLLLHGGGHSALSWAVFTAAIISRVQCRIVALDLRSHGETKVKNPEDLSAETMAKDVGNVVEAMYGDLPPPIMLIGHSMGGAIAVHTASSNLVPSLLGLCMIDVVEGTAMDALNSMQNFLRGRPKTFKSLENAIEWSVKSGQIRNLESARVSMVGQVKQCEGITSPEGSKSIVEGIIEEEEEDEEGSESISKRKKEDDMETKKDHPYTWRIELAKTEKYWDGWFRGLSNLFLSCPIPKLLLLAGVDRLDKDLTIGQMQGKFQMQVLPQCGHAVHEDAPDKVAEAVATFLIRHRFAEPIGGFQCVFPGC

This assay addresses Protein phosphatase methylesterase 1 (Homo sapiens) (UniProt Q9Y570). The assay is described as follows: PME-1 inhibitor activity retest, confirmation, biochemical, fluorescence polarization, FP-Rh probe, triplicate (AID 2171).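 Note: 0% = enzyme with DMSO and 100% = wells lacking PME-1.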 The note with it: recombinant PME-1, FP-Rh probe fluorescence polarization; at 5.9 µM; active compounds read high. Background: Fluorescence polarisation rises when a labelled molecule tumbles more slowly, as on binding a larger partner.
With `Cc1ccc(C(=O)N/N=C/c2ccc(-c3ccc(Br)cc3[N+](=O)[O-])o2)o1`, the inhibition was 33.1% (active).
On to `Cc1ccc(S(=O)(=O)N2CCN(C(=O)Cn3c(=O)cnc4ccccc43)CC2)cc1`, for which the inhibition is 25.8%.
Under `O=C1c2ccccc2-c2onc3ccc(NCc4ccco4)c1c23` stands 84.5% (active); under `O=C(CNc1ccc2ccccc2c1)N/N=C/c1ccc(OC(=O)/C=C/c2ccco2)cc1`, 11.7%; under `c1cc2c3c(cccc3c1)NC1(CCC3(CC1)Nc1cccc4cccc(c14)N3)N2`, 0.95%.
Take `O=C(COC(=O)/C=C/c1cccs1)Nc1nc(-c2cccc(Br)c2)cs1`: the inhibition was 14.9%.
As for `Brc1csc(/C=N/Nc2nc3ccccc3s2)c1`, the inhibition is 45.3% (active).
Under `COc1cc(/C=C2\CCC/C(=C\c3ccc(O)c(OC)c3)C2=O)ccc1O` stands 39.5% (active).
Under `N#CCC(=O)Nc1ccc(C(=O)OCc2ccccc2Oc2ccccc2)cc1` stands -74.3%.
For `Brc1ccc(C2Nc3cccc4cccc(c34)N2)s1`, the inhibition was 20.5%.
As to `COc1ccc(-c2csc(NC(=O)Nc3ccccc3)n2)cc1`, the inhibition was 25.6%.
Under `COc1ccc(/C=N/Nc2cc(C)nc(-n3nc(C)cc3C)n2)c(OC)c1` stands 41.6% (active).
Under `COc1ccc(/C=N/Nc2nc3ccccc3o2)cc1O` stands 29.9% (active); under `O=C(CN1CCCc2ccccc21)N/N=C/c1c(O)ccc2ccccc12`, 5.54%.
In the case of `Cc1ccc2[nH]c(C)c(/C=N/Nc3nc4ccccc4s3)c2c1`, the inhibition is 41.1% (active).
Under `COc1cc(/C=N\Nc2nc3ccccc3o2)cc(OC)c1OC` stands 31.4% (active).
Under `Cn1nc(-c2ccc(Cl)cc2)nc2c(=O)n(C)c(=O)nc1-2` stands 44.8% (active).
Under `O=[N+]([O-])c1ccccc1/C=C/C=N/Nc1ccc(S(=O)(=O)Nc2ccc(Cl)cc2)cc1[N+](=O)[O-]` stands 14.2%.
`Cc1ccc(N=Nc2c(N)n(-c3ccccc3)[nH]c2=O)cc1`: the inhibition was 33.1% (active).
Under `COc1ccccc1C(=O)NC(=S)Nc1cccc2cc(O)ccc12` stands 17%; under `Cc1cccc2c(N=O)c(O)[nH]c12`, 54.3% (active); under `COc1cccc(Oc2ccc(S(=O)(=O)N3CCCC3)cc2[N+](=O)[O-])c1`, 21.4%.
Under `Cc1ccc(S(=O)(=O)c2nnn3c2nc(N2CCOCC2)c2ccccc23)c(C)c1` stands 21.9%; under `COc1cccc(-c2nnc(Nc3nc4c(F)cccc4s3)o2)c1`, 46.2% (active).
Under `COc1cc(/C=N/NC(=O)c2cc3ccccc3[nH]2)ccc1O` stands 16.1%.
On to `Cc1ccc2nsnc2c1NS(=O)(=O)c1c(C)ccc2nsnc12`, for which the inhibition is 22.3%.
Under `CCC(CNc1cc(OC)cc2cccnc12)NC1CCCCC1` (stereo not given) stands 9.75%.
For `CN1C(=O)NC(c2ccccc2[N+](=O)[O-])C2=C1CCCC2=O` (stereo not given), the inhibition is 51.5% (active).
Under `COc1ccccc1-c1sc2ccccc2c1-c1ccc(C(C)=O)cc1` stands -9.37%.
Consider `Cc1cc(Nc2ccc(O)cc2)ccc1N`, for which the inhibition is 17.6%.
As to `On1onc2c3cc(-c4ccccc4)nc3ccc21`, the inhibition was 49.3% (active).
Under `COc1ccccc1/C=C/C=N/n1c(-c2cc(-c3ccccc3)n[nH]2)n[nH]c1=S` stands 23.4%; under `Cc1ccc(Nc2c([N+](=O)[O-])ccc3c2=NC2(CCCCC2)N=3)cc1`, 44.3% (active); under `COc1cccc(NC(=O)Nc2nnc(N3CCCCC3C)s2)c1` (stereo not given), 50.6% (active).
As for `COc1cc(/C=N/NC(=O)c2cc3c(ccc4ccccc43)o2)cc(OC)c1O`, the inhibition was 29% (active).
Under `Cn1c(=O)cc2c3c(c(N4CCCCC4)ccc31)C(=O)c1ccccc1-2` stands 24.1%; under `Cc1ccc(-c2nc(Nc3ccc(O)cc3)c3ccccc3n2)cc1`, 6.25%.
Under `CC1=CN2C(=N)/C(=C/c3ccc([N+](=O)[O-])o3)C(=O)N=C2S1` stands -6.58%; under `COc1ccc(N2CCN(C(=O)C3CCN(S(=O)(=O)c4ccc(F)cc4)CC3)CC2)cc1`, 59.1% (active).
As for `CCC1(C)Cc2c(sc3nc(NN)n(C)c(=O)c23)CO1` (stereo not given), the inhibition is -1.24%.
